Reference: PMC4336329 (PLoS ONE, 2015)
Hit rate of the full screen: of about 310,000 compounds, about 14,000 (4.5%) showed an effect of 50% or more. The effect is printed as a negative number. The sample holds strong results, similar compounds and a random draw of the others, so the mix is not that of the screen.

Target: human ether-à-go-go-related gene (hERG) potassium channel (human, UniProt Q12809)
Assay: primary screen, population patch clamp on CHO cells stably expressing hERG; higher = less effect of the substance
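Note: peak tail current of the secondary pulse compared with the same well before compound.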

Sequence of human ether-à-go-go-related gene (hERG) potassium channel (Q12809 whole entry, looked up): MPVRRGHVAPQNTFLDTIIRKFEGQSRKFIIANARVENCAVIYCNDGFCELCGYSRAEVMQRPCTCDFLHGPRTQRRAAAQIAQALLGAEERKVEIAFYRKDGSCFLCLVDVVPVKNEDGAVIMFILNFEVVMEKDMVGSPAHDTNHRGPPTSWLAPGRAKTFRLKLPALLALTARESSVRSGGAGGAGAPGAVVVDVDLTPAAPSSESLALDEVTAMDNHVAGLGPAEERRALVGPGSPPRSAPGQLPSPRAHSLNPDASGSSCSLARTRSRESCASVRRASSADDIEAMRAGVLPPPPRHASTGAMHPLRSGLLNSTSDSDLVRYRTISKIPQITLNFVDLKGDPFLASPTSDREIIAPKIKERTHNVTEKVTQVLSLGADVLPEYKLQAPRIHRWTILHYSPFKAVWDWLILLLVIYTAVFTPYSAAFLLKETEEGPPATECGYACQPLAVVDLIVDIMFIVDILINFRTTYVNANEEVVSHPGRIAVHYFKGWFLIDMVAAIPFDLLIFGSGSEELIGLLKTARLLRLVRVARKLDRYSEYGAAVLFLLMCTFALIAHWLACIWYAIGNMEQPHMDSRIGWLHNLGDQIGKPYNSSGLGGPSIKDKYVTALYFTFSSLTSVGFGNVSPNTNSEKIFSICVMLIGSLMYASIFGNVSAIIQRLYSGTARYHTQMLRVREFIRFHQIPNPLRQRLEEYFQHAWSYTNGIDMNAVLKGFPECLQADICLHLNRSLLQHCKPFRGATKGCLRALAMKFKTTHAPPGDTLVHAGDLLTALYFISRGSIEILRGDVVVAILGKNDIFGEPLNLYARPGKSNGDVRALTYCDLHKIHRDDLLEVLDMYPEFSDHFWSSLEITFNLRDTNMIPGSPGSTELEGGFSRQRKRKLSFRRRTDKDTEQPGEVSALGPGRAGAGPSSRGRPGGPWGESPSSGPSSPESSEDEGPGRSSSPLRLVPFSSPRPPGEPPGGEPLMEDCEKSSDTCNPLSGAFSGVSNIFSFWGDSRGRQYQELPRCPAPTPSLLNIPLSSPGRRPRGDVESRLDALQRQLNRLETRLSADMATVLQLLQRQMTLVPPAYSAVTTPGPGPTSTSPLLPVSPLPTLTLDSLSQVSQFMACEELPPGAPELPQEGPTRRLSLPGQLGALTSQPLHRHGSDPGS

SMILES	hERG current change (%, negative = inhibition) at 10uM [%]
CC(C)(C)C(=O)Nc1nnc(SCC(=O)NC2CCCCC2)s1	2.34
COc1ccc(N(CC(=O)Nc2cc(Cl)ccc2C)S(=O)(=O)c2c(C)noc2C)cc1	16.7
CN1CCN(C(=O)C2=C[C@H](c3ccc4c(c3)OCO4)C[C@H](OCCCCO)O2)CC1	-8.06
COc1cccc(NS(=O)(=O)c2c(C)n(C)c(=O)n(C)c2=O)c1	-19.9
Cc1ccc(CCn2c3c(c4ccccc42)CN(C)CC3)cn1	-3.74
CCC(=O)NCc1ccc2[nH]c(C)cc2c1	37
CCOc1cc(NC(=O)CC(C)C)c(OCC)cc1NC(=O)CCn1nnc2ccccc21	10.1
O=C(Nc1nnc(-c2ccco2)o1)c1ccc(Cl)s1	8.23
CCCCCCCNC1=CC(=O)CC(c2ccccc2)C1 (stereo not shown)	-81.3
N=c1c(C(=O)NCCN2CCOCC2)cc2c(=O)n3ccccc3nc2n1CCc1ccccc1	-72.5
COc1ccc(OC)c(Nc2c3ccccc3nc3ccccc23)c1	-11
COc1ccccc1N=Nc1c(O)[nH]c2ccc(Br)cc12	14.2
CCOC(=O)C1CCCN(CC(=O)Nc2c(C(=O)OC)[nH]c3ccc(C)cc23)C1 (stereo not shown)	-36.1
COC(=O)Nc1ncc(CN2C(=O)c3ccccc3C2=O)s1	-23
CCCCn1c(SCC(=O)Nc2ccc(NC(C)=O)cc2)nc2ccccc2c1=O	-2.55
CCOc1ccc(CN(C)C(C)C(=O)NCCc2ccc(F)cc2)cc1 (stereo not shown)	-71.5
CCc1ccc(C2C(=O)c3ccccc3C2=O)cc1	-3.18
O=C(C1COc2ccccc2O1)N1CCN(c2nc3ccccc3s2)CC1 (stereo not shown)	-27.9
Br.CCn1c(=N)n(CC(=O)c2ccc(Br)s2)c2ccccc21	-69.3
O=C(CN1C(=O)C2C3c4ccccc4C(c4ccccc43)C2C1=O)Nc1cccc(C(=O)O)c1 (stereo not shown)	-10.3
COc1ccc(NC(=O)COC(=O)CC2CCCC2)cc1Cl	-1.21
CCn1cc(C(=O)NCC2CCCO2)c(=O)c2cc(S(=O)(=O)N(C)C3CCCCC3)ccc21 (stereo not shown)	-31.6

SMILES	hERG current change (%, negative = inhibition) at 10uM [%]
O=C(NN1C(=O)/C(=C/C=C/c2ccco2)SC1=S)c1ccncc1	15.3
O=C(COC(=O)CNC(=O)c1ccc(F)cc1)Nc1cccc(S(=O)(=O)N2CCCC2)c1	-12
CC(=O)NCCC(=O)Nc1cc(S(=O)(=O)N2CCOCC2)ccc1Oc1ccc(F)cc1	-30.5
COc1cccc(CC2(CO)CCCN(Cc3ccc(C)s3)C2)c1 (stereo not shown)	-50.5
Cc1cc2c(c(=O)n1CCN(C)C)C(c1ccccc1Br)C(C#N)=C(N)O2 (stereo not shown)	-26.1
O=C(C1=C[C@H](c2ccc(Br)cc2)C[C@H](OCCCCO)O1)N1CCN(Cc2ccccc2)CC1	-80.8
Cc1ccc(/C=N/NC(=O)CSc2nnc(-c3ccc(Cl)cc3)n2-c2ccccc2)o1	-39.5
Cc1cccc(C)c1NS(=O)(=O)c1c(C)[nH]c(=O)[nH]c1=O	-14.2
O=C(O)c1ccc(/C=N/NC(=O)C2CC2(c2ccccc2)c2ccccc2)cc1 (stereo not shown)	17.9
CCCCN(C)CCNC(=O)CSCc1ccc(C)cc1.O=C(O)C(=O)O	-37.5
COc1ccccc1-c1ccc(=O)n(CC(=O)NC2CCc3ccccc32)n1 (stereo not shown)	5.88
Cc1cc(C)nc(N2CCC(C(=O)NCc3ccccc3)CC2)n1	3.44
O=C(O)c1ccccc1C(=O)c1ccc(Sc2ccc(Cl)cc2)c([N+](=O)[O-])c1	6.94
CC(Nc1nc(-c2ccccc2)nc2ccccc12)c1ccccc1 (stereo not shown)	3.47
CCN(CC(=O)NCc1cccs1)S(=O)(=O)c1ccc(NC(C)=O)cc1	-7.22
CCOc1ccc(NC(=O)Cn2c(=O)n(CCCC(=O)NC3CCN(Cc4ccccc4)CC3)c(=O)c3ccccc32)cc1	-38
Cc1ccc(CN2CCN(CC(=O)N3CCC(C(N)=O)CC3)C2=O)cc1	5.43
CC(=O)c1cccc(CN2CCC(n3nccc3NC(=O)c3ccc4c(c3)OCO4)CC2)c1	-7.62
O=C(OCC(=O)N(CCc1ccccc1)Cc1ccccc1)c1ccccc1[N+](=O)[O-]	1.95
CNS(=O)(=O)c1ccc(Oc2ccc(S(=O)(=O)NC)cc2)cc1	13.2
COc1ccc(NC(=O)N(CCCN(C)C)Cc2cc3cc(OC)ccc3[nH]c2=O)cc1	-38.5
Cc1nn(Cc2ccccc2)c(C)c1C(=O)OCC(=O)c1cc(C)n(C2CC2)c1C	-10.2

SMILES	hERG current change (%, negative = inhibition) at 10uM [%]
COc1cc(NC(=O)C(=O)Nc2ccc3nc4n(c(=O)c3c2)CCCCC4)cc(OC)c1OC	-1.55
O=C(Cn1nc(-c2ccccc2)ccc1=O)Nc1cccc(NC(=O)c2ccccn2)c1	-0.657
CCCCCc1cc(=O)oc2c(C(CCN3CCCCC3)c3ccc4c(c3)OCO4)c(OC)cc(OC)c12 (stereo not shown)	-54.3
Cc1ccccc1C(=O)Nc1ccnn1C1CCN(Cc2ccncc2)CC1	-45.1
COc1cccc(/C=C/C(=O)OCC(=O)NCC2CCCCC2)c1OC	8.32
O=C(Nc1ccc(F)cc1)c1ccccc1S(=O)(=O)c1ccccc1[N+](=O)[O-]	-17.5
O=c1[nH]c2ccc(S(=O)(=O)N3CCN(C4CCCCC4)CC3)cc2[nH]c1=O	0.776
CN1C(=O)c2ccc(C(=O)Nc3ccccc3O)cc2C1=O	4.6
Cc1nc2nc(SCC(=O)N3CCC4(CC3)OCCO4)nn2c(C)c1Cc1ccccc1	-24.9
CCC(CO)NCc1ccc(OCC(=O)Nc2cccc(C(F)(F)F)c2)c(OC)c1 (stereo not shown)	-43.6
CC(C)NC(=O)COC(=O)c1cccc(NS(=O)(=O)/C=C/c2ccccc2)c1	-18
O=C(COC(=O)c1cc(S(=O)(=O)N2CCCC2)ccc1O)Nc1ccc(SC(F)F)cc1	-57.5
COC(=O)c1ccc2c(c1)S(=O)(=O)NC(=NCCCN1CCOCC1)S2.Cl	-1
Cc1cccc(C(=O)NC2CCN(C(=S)NCc3ccco3)CC2)c1	-46.7
Cc1ccc(CNc2nc(-c3cccs3)nc3ccccc23)cc1	12.1
CCOc1ccc(OCC)c(NC(=O)CN2CCN(CC(=O)NC(C)C)CC2)c1.Cl	9.43
Cn1c(Br)nc2c1c(=O)n(Cc1ccccc1)c(=O)n2C	-10.2
c1ccc(Cn2c(CNc3nc4ccccc4n3CCN3CCCCC3)nc3ccccc32)cc1	-68.5
Cc1nc2cc(C(F)(F)F)ccc2n1C1CCN(CC(=O)NC(C)(C)C)CC1	-19.4
CN(C)CC1CCCCC1OC(=O)c1ccc(S(=O)(=O)N(C)c2ccccc2)cc1 (stereo not shown)	17.8
CCc1nnc(NS(=O)(=O)c2ccc(N3C(=O)C4CC=C(Cl)CC4C3=O)cc2)s1 (stereo not shown)	4.84
O=C(CN1CCCN(S(=O)(=O)c2ccc(F)cc2)CC1)Nc1c(Cl)cccc1Cl	-27.1

SMILES	hERG current change (%, negative = inhibition) at 10uM [%]
CC(=O)N1CCN(Cc2nc3cc(NC(=O)c4ccc(F)cc4)ccc3n2C)CC1	-8.9
Cc1ccc(C2=NS(=O)(=O)N(C)C(C(=O)Nc3cc(C)n(CC(=O)N4CCCCC4)n3)=C2)cc1	10.3
Cc1ccc(NC(=O)C(=O)NCC2CCN(C(=O)c3cccc([N+](=O)[O-])c3)CC2)cc1	-16.5
O=C(Cn1cc(SCc2ccc(Cl)cc2)c2ccccc21)N1CCOCC1	-53.3
CN1C(=O)c2ccccc2Sc2ccc(NC(=O)N3CCOCC3)cc21	-7.88
COCCNC(=O)Cn1cc(C(=S)N2CCCCC2)c2ccccc21	18.7
Cc1ccc(-c2c(C(=O)N/N=C/C3CC=CCC3)nnn2-c2nonc2N)cc1 (stereo not shown)	20.5
CCN1CCN(c2ccc(NC(=O)c3ccco3)cc2Cl)CC1	-4.06
O=C(Nc1cc(F)ccc1F)N1CCN(c2ccnc3cc(Cl)ccc23)CC1	-66.4
CCC(=O)c1ccc(OCC(=O)NCC2(N3CCCCC3)CCCCC2)cc1	-51.5
CC(=O)c1ccc(-n2c(C)c(C(C)=O)c3cc(O)ccc32)cc1	8.94
O=C(Nc1ccc(Cl)cc1)Nc1ccccc1CC[N+](=O)[O-]	7.79
CCNC(=O)N1CCN(CCCC(c2ccc(F)cc2)c2ccc(F)cc2)CC1.Cl	-82.3
CCOC(=O)C1(Cc2ccccc2C(F)(F)F)CCN(C(=O)c2cc(C(C)=O)n[nH]2)CC1	-57.2
COCCCn1c(=N)c(C(=O)NCC2CCCO2)cc2c(=O)n3ccccc3nc21 (stereo not shown)	-64.3
CCNC(=O)CC1C(=O)N(c2cccc(OC)c2)C(=O)N1CCOC (stereo not shown)	8.39
CCOC(=O)c1sc2nc(C)nc(Nc3ccc(OC)cc3)c2c1C	24.1
Cl.O.O=c1c2ccccc2nc2n1CC/C2=C/N1CCN(c2cccc(C(F)(F)F)c2)CC1	-28
CCC(CC(C)(C)O)C(=O)NNC(=S)Nc1ccccc1 (stereo not shown)	5.73
